PubChem BioAssay (Tox21)
Inconclusive results are not listed. Activity calls are given as the source filed them. Calls follow the shape of the full dose curve.

These compounds were tested against Vitamin D3 receptor (Homo sapiens) (UniProt P11473) (assay: qHTS assay to identify small molecule agonists of the vitamin D receptor (VDR) signaling pathway (AID 743222)). Details: HEK293T VDR-UAS-bla, beta-lactamase FRET ratio, 16 h; series mostly up to 63.5 µM.
Vitamin D3 receptor (Homo sapiens), sequence (P11473 whole entry, looked up): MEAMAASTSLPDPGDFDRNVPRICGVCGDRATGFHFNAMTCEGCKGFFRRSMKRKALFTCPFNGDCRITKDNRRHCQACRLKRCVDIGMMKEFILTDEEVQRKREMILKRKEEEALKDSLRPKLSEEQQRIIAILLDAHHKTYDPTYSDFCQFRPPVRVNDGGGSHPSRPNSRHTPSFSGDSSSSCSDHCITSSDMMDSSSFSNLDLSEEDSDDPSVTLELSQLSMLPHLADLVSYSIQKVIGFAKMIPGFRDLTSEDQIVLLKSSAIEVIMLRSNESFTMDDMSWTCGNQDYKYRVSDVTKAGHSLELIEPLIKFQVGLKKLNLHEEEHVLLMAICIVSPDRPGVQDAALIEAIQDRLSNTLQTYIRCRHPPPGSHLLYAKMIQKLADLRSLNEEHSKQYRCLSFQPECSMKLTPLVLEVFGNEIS
Source text: National Center for Advancing Translational Sciences [NCATS]
NIH Chemical Genomics Center [NCGC]
U.S. Environmental Protection Agency [EPA]
National Institutes of Environmental Health Sciences [NIEHS]
National Toxicology Program [NTP]
U.S. Food and Drug Administration [FDA]
The vitamin D receptor (VDR), a member of nuclear hormone receptor superfamily, plays a critical role in calcium homeostasis and bone metabolism. It is also involved in cell differentiation and growth, and thrombogenicity.
Tox21 Assay Protocol Summary:
VDR-bla cells were dispensed at 2,000 cells/6 uL/well into black wall/clear-bottom 1536-well plates using a Multidrop Combi (Thermo Fisher Scientific, Waltham, MA) dispenser. After the assay plates were incubated at a 37C and 5% CO2 for 4 h, 23 nL of compounds dissolved in DMSO, positive controls or DMSO only was transferred to the assay plate by a Pintool station (Kalypsys, San Diego, CA). The plates were incubated at 37C and 5% CO2 for 16 h. After 1 uL of LiveBLAzerTM B/G FRET substrate was added using a Bioraptr Flying Reagent Dispenser (FRD) workstation (Beckman Coulter, Indianapolis, IN, USA), the plates were incubated at room temperature for 2 h, and fluorescence intensity was measured by an Envision plate reader (PerkinElmer, Shelton, CT).
With `CCCCCCCO` the outcome was “inactive”.
`CCNc1cccc(C)c1` was tested, and the outcome was “inactive”.
`CCCCCCCCCCCC(=O)OC` was tested, and the outcome was “inactive”.
`CN(C)CCOC(=O)COc1ccc(Cl)cc1` was tested, and the outcome was “inactive”.
In the case of `OCc1ccccc1`, the outcome is reported as “inactive”.
With `CC(=O)CC(C)(C)O` the outcome was “inactive”.
With `NCCNCCN` the outcome was “inactive”.
For `Cc1ccc(C(C)C)c(O)c1`, the outcome was “inactive”.
With `Brc1ccc(Br)c(Br)c1` the outcome was “inactive”.
`NCCCCCCN` was tested, and the outcome was “inactive”.
`O=C(O)Cn1c(=O)n(Cc2ccc(Br)cc2F)c(=O)c2ccc(Cl)cc21` was tested, and the outcome was “inactive”.
`CC(CCl)OP(=O)(OC(C)CCl)OC(C)CCl` (stereo not given) was tested, and the outcome was “inactive”.
For `COCCOC(=O)c1ccccc1C(=O)OCCOC`, the outcome was “inactive”.
For `CC(CCO)CC(C)(C)C` (stereo not given), the outcome was “inactive”.
With `C=C(C)C(=O)OCC(C)C` the outcome was “inactive”.
In the case of `C=Cc1ccc(C)cc1`, the outcome is reported as “inactive”.
In the case of `CCCCCCCC=O`, the outcome is reported as “inactive”.
In the case of `CC(C)=CCl`, the outcome is reported as “inactive”.
`N#Cc1ccccc1` was tested, and the outcome was “inactive”.
`CNC(=O)Oc1ccc2c(c1)[C@]1(C)CCN(C)[C@@H]1N2C` was tested, and the outcome was “inactive”.
`CC(=O)OCc1ccco1` was tested, and the outcome was “inactive”.
With `C[Si]1(C)O[Si](C)(C)O[Si](C)(C)O[Si](C)(C)O1` the outcome was “inactive”.
`CC1(C)S[C@@H]2[C@H](NC(=O)COc3ccccc3)C(=O)N2[C@H]1C(=O)O` was tested, and the outcome was “inactive”.
For `O=C1CCCC1`, the outcome was “inactive”.
With `C=C(C)[C@H]1CC=C(C)C(=O)C1` the outcome was “inactive”.
`c1ccc(Oc2ccccc2)cc1` was tested, and the outcome was “inactive”.
`CC(C)CC(C)O` (stereo not given) was tested, and the outcome was “inactive”.
In the case of `CC(C)(C)c1cc(Cc2cc(C(C)(C)C)c(O)c(C(C)(C)C)c2)cc(C(C)(C)C)c1O`, the outcome is reported as “inactive”.
`COc1ccc(CCC(C)=O)cc1` was tested, and the outcome was “inactive”.
In the case of `CNC(=S)N(C)C`, the outcome is reported as “inactive”.
With `C=C(C)CNCC` the outcome was “inactive”.
`CC(C)(C#N)c1cc(Cn2cncn2)cc(C(C)(C)C#N)c1` was tested, and the outcome was “inactive”.
`COc1ccc(OC)cc1` was tested, and the outcome was “inactive”.
For `CC(O)CC(C)(C)O` (stereo not given), the outcome was “inactive”.
`O=C(O)/C=C/C(=O)O` was tested, and the outcome was “inactive”.
For `Nc1ccc(Cl)c(N)c1`, the outcome was “inactive”.
For `CC(C)OP(=O)(CP(=O)(OC(C)C)OC(C)C)OC(C)C`, the outcome was “inactive”.
In the case of `Clc1ccccn1`, the outcome is reported as “inactive”.
For `COc1ccc(C)cc1N`, the outcome was “inactive”.
For `C=CC(C)CCCC(C)(C)O` (stereo not given), the outcome was “inactive”.
